Test results taken from PubChem BioAssay (NCATS).
Results filed as inconclusive are left out. Activity calls are given as the source filed them. Unless noted, the call rests on the fitted dose curve; in most records, active means well fitted curve in the direction sought with a large enough effect; inconclusive means small, poorly fitted or top-dose-only effect, or another doubt; inactive means no such curve, though single readings can be large; an effect the other way counts as inactive or inconclusive.

What was measured:
[1] = Validation screen for inhibitors of Lassa infection (AID 463096; calls by dose curve)
[2] = target: ATP-dependent DNA helicase Q1 (Homo sapiens) (UniProt P46063); assay: qHTS Validation Assay for Inhibitors of RecQ-Like Dna Helicase 1 (RECQ1) (AID 2353)
Sequence of ATP-dependent DNA helicase Q1 (Homo sapiens) (P46063 whole entry, looked up): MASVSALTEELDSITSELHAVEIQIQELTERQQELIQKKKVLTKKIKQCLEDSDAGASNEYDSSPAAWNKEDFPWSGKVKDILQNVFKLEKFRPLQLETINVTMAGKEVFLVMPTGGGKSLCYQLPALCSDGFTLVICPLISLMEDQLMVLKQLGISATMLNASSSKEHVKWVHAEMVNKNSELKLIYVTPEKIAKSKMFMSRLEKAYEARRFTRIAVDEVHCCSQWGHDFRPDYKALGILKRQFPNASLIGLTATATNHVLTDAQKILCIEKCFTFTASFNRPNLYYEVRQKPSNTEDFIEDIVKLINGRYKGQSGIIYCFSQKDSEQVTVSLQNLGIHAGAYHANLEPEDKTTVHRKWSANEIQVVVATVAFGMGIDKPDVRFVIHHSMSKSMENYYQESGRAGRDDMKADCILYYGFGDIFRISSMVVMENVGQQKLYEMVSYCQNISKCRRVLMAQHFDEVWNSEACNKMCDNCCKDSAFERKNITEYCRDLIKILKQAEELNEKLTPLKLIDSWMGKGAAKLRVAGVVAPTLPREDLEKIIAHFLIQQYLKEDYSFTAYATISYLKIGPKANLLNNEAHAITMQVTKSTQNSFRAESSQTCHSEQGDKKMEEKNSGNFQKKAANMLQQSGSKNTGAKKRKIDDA
Outline: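 RECQ1T1 50 nM; forked duplex (20 bp + 30-nt ss tails) 200 nM, ATP 2 mM final; pH 8.0, 2 mM MgCl2, 2.5 ug/ml poly(dI-dC); 15 min compound preincubation; discontinuous kinetic read over 2 h at RT.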

[3] = target: RecQ-like DNA helicase BLM (Homo sapiens) (UniProt P54132); assay: qHTS Validation Assay for Inhibitors of Bloom's syndrome helicase (BLM) (AID 2364)
Outline: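 BLM 50 nM in 25 mM Tris-HCl pH 8.0, 5 mM NaCl, 2 mM MgCl2, 1 mM DTT, 0.01% Tween-20, 2.5 ug/ml poly(dI-dC); 15 min cpd preinc, RT. Start: 200 nM forked DNA + 2 mM ATP (final). TAMRA read, 2 reads 2 h apart.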

[4] = Cytometric Cell-Based qHTS for Inhibitors of the mTORC1 Signaling Pathway in MEF (Tsc2-/-, p53-/-) Cells (AID 2660);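 further: Tsc2 and p53 null MEFs carrying empty vector with compound for 24 h; percent of cells above a phospho-rpS6 to PI ratio cutoff in each well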
Outline: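 Immunofluorescence qHTS of rpS6 Ser235/236 phosphorylation: MEFs (Tsc2-/-, p53-/-) treated 24 h, 37 C, in DMEM + 10% FBS. Alexa-488 signal normalized to PI count, referenced to rapamycin (7.5 nM) and DMSO; PI cell number recorded for viability.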

[5] = High Content Imaging Cell-Based qHTS for Inhibitors of the mTORC1 Signaling Pathway in MEF (Tsc2-/-, p53-/-) Cells (AID 2666); conditions: at 38.3 µM (top of the series);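 further: percent of cells scored positive for phospho-rpS6 Ser235/236 immunostaining by imaging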
Outline: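 Inhibition of rpS6 phosphorylation is measured by immunofluorescence imaging in empty-vector Tsc2-/-, p53-/- mouse embryonic fibroblasts after 24 hrs compound exposure at 37 degree Celsius. Results are reported as % positive cells per well.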

[6] = High Content Imaging Cell-Based qHTS for Inhibitors of the mTORC1 Signaling Pathway in MEF Cells (AID 2667);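 further: Tsc2-/- p53-/- MEFs stably re-expressing wild-type Tsc2 exposed 24 h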
Outline: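 Fixed-cell imaging of phospho-S6 (Ser235/236, Alexa-488) after 24 hrs of compound treatment at 37 degree Celsius. Signal was normalized to Hoechst, and thresholds from the highest and lowest wells split cells into % active versus % non-active.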

[7] = Cytometry Cell-Based qHTS for Inhibitors of the mTORC1 Signaling Pathway in MEF cells (AID 2668);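 further: Tsc2-/- p53-/- mouse embryonic fibroblasts stably re-expressing wild-type Tsc2; percent cells positive for phospho-rpS6 Ser235/236 relative to propidium iodide stain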
Outline: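 Pathway inhibition in WT Tsc2-rescued Tsc2-/-, p53-/- MEFs is measured as the Alexa-488 phospho-rpS6 to propidium iodide intensity ratio after 24 hrs of compound at 37 degree Celsius. PI-stained cell number gives viability.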

[8] = Validation screen for small molecules that induce DNA re-replication in MCF 10A normal breast cells (AID 463097); further: nearly all actives have a fitted effect of over 60% in size
Outline: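 DNA re-replication was detected as a rise in nuclei with elevated Hoechst fluorescence after a 48 hr compound exposure of MCF 10A cells at 37 C.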

[9] = target: Ubiquitin carboxyl-terminal hydrolase 2 (Homo sapiens) (UniProt O75604); assay: qHTS Validation Assay for Inhibitors of Ubiquitin-specific Protease USP2a Using CHOP2 as the Reporter (AID 463106)
Outline: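 Inhibition is expressed relative to NEM as the full-inhibition control, with concentration-response curves classed by fit quality, magnitude and activity. Enzyme (USP2 core, 10nM) meets 25nM Ub-CHOP2 after compound preincubation; readings are taken at 60min.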

[10] = target: DNA polymerase III PolC-type (Bacillus subtilis (strain 168)) (UniProt P13267); assay: qHTS Validation Assay for the Inhibitors of DNA Replication in Gram-Positive Bacteria (AID 485295);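 further: reconstituted holoenzyme with PolC plus beta clamp SSB and primase; PicoGreen fluorescence of double-stranded DNA made on primed circular M13 template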
Sequence of DNA polymerase III PolC-type (Bacillus subtilis (strain 168)) (P13267 whole entry, looked up): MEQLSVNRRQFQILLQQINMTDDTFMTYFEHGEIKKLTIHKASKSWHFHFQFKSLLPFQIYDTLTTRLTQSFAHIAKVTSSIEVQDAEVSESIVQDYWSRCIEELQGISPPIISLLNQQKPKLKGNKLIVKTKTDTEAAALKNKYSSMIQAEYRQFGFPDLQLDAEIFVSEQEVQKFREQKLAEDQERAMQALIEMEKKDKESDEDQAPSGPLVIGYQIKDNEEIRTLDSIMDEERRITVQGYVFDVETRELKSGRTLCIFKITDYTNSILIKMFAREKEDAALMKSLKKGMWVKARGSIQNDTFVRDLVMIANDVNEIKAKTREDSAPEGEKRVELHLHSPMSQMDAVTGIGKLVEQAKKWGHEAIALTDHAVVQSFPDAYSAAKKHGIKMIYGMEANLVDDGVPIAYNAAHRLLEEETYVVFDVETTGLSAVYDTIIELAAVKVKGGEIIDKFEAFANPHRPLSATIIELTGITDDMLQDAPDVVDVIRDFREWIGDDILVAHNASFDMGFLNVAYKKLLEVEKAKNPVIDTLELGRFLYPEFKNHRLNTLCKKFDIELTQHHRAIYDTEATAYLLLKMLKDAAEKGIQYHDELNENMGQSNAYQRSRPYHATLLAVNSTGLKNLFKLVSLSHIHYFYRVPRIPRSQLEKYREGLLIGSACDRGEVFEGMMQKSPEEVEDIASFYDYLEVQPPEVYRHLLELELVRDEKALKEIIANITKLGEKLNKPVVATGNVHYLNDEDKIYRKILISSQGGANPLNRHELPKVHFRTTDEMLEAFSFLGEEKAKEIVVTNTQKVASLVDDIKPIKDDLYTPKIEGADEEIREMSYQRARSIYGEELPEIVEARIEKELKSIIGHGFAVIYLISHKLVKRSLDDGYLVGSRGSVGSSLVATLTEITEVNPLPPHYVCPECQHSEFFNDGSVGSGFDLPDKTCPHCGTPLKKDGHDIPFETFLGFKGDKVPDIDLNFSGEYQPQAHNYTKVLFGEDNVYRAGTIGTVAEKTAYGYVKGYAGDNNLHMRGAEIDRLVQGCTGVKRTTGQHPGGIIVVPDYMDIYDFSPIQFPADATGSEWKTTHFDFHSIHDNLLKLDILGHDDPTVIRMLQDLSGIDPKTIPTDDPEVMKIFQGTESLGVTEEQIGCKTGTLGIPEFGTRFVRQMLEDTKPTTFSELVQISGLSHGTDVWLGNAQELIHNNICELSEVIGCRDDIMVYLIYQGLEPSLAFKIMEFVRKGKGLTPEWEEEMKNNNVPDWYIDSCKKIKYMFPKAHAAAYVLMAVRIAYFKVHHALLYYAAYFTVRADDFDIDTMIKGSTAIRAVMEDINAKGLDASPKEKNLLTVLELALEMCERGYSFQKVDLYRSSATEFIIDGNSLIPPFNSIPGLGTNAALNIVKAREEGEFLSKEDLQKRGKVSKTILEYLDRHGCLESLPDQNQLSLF
Outline: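 Primed replication of single-stranded M13Gori by a four-protein B. subtilis holoenzyme is measured at room temperature. Double-stranded product is quantified by PicoGreen fluorescence after an EDTA stop; inhibition is scaled between DMSO and EDTA controls.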

[11] = target: Tumor susceptibility gene 101 protein (Homo sapiens) (UniProt Q99816); assay: qHTS Validation Assay for Iinhibitors of HIV-1 Budding by Blocking the Interaction of PTAP/TSG101 (AID 485342; calls by dose curve)
Sequence of Tumor susceptibility gene 101 protein (Homo sapiens) (Q99816 whole entry, looked up, the tested form may be a part): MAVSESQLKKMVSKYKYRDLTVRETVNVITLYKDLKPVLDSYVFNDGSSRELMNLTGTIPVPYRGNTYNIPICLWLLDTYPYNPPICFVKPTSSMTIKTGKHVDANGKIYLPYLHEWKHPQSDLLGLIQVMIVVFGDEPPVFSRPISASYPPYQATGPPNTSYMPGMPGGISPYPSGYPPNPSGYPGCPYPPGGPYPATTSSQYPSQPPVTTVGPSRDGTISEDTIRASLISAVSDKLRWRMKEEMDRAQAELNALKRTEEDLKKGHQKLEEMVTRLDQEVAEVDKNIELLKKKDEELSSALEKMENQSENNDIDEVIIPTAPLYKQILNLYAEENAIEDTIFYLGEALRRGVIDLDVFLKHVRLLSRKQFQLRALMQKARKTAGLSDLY
Outline: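 Fluorescence anisotropy measured PTAP-Tsg101 interaction. Final concentrations were 10 uM protein domain and 50 nM labeled peptide, equilibrated 20 min at room temperature.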

[12] = target: Beta-2 adrenergic receptor (Homo sapiens) (UniProt P07550); assay: qHTS validation assay of beta-arrestin-biased ligands of beta2-adrenergic receptor (AID 485366)
Sequence of Beta-2 adrenergic receptor (Homo sapiens) (P07550 whole entry, looked up): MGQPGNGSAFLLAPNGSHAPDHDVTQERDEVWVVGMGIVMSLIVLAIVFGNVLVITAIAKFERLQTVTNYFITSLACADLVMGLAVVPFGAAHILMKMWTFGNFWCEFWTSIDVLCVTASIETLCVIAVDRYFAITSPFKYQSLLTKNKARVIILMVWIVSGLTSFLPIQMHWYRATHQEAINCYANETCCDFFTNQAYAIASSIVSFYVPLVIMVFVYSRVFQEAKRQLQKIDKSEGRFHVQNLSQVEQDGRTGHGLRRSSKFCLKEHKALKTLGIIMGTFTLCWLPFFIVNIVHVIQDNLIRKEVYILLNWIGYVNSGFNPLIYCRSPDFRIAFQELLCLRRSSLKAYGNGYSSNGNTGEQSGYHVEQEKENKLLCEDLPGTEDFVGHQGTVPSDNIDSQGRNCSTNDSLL
Outline: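 Agonism was measured as beta-arrestin recruitment to recombinant beta2-AR, releasing tTA to drive luciferase. Cells were exposed for 18 hr at 37 degrees C to a series up to 46 microM. %Activity from corrected luminescence gave concentration-response curves.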

[13] = target: ATP-dependent 6-phosphofructokinase (Trypanosoma brucei brucei) (UniProt O15648); assay: qHTS Validation Assay to Find Inhibitors of T. brucei phosphofructokinase (AID 485368); conditions: outcome: dose series up to 57.5 µM
Outline: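 ADP-Glo luminescence, two-step: residual ATP depleted, then ADP converted to ATP for luciferase. Enzyme 1.25 nM, F6P 0.5 mM, ATP 0.1 mM, pH 8.0 TEA buffer, 45 min RT. Curves fitted and classed by quality and efficacy.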

[14] = Quantitative high throughput screen for delayed death inhibitors of the malarial parasite plastid, 96 hour incubation (AID 488745);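 further: luciferase-expressing P. falciparum in erythrocytes at 2% hematocrit and 0.1% parasitemia; nearly all actives have a fitted effect of over 70% in size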
Outline: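 Readout is firefly luciferase luminescence from an integrated reporter in P. falciparum; lower signal marks inhibited growth. Cultures at 2% hematocrit and 0.1% parasitemia were treated with compound across two generations (96 h, 37 C, 5% CO2).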

[15] = Quantitative high throughput screen for delayed death inhibitors of the malarial parasite plastid, 48 hour incubation (AID 488752); further: nearly all actives have a fitted effect of over 65% in size
Outline: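 First, compound was pinned into RPMI 1640 medium containing 0.5% Albumax. Next, reporter-parasite-infected erythrocytes were added to 2% hematocrit and 0.1% parasitemia. After 48 h at 37 C under 5% CO2, luciferase detection reagent was added and luminescence read.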

[16] = target: Thioredoxin reductase 1, cytoplasmic (Rattus norvegicus) (UniProt O89049); assay: qHTS Assay for Substrates of Mammalian Selenoprotein Thioredoxin Reductase 1 (TrxR1) (AID 488772);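 further: a drop in NADPH fluorescence below the no-compound background marks a TrxR1 substrate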
Sequence of Thioredoxin reductase 1, cytoplasmic (Rattus norvegicus) (O89049 whole entry, looked up): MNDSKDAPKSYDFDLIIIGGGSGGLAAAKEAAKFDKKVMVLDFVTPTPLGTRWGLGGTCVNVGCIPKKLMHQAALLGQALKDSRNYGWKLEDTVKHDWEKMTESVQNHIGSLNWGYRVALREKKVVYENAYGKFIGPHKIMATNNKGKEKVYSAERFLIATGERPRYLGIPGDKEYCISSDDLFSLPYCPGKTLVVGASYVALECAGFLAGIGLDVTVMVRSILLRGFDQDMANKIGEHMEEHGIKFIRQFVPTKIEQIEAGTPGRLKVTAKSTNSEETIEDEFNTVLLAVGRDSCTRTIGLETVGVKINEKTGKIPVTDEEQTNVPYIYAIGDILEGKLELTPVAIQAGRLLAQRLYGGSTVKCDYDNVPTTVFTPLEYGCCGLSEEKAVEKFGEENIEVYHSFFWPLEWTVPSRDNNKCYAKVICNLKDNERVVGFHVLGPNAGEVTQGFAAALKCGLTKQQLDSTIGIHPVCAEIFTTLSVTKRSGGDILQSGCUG
Outline: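 In this dual-purpose format, potential substrates are identified from the first fluorescence read after selenite addition, not from the 8-minute delta. Rat enzyme is preincubated with NADPH and then with compound at ~22 deg C.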

[17] = target: Thioredoxin reductase 1, cytoplasmic (Rattus norvegicus) (UniProt O89049); assay: qHTS Assay for Inhibitors of Mammalian Selenoprotein Thioredoxin Reductase 1 (TrxR1) (AID 488773); conditions: Potency: inhibition;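 further: drop in NADPH fluorescence over an 8 min run after selenite addition; nearly all actives have a fitted effect of over 40% in size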
Outline: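 Inhibition is scored from the loss of NADPH fluorescence between first and last reads of an 8-min kinetic run. Selenite (400 uM) was the substrate, added after 15 min compound preincubation at room temperature.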

[18] = target: Flap endonuclease 1 (Homo sapiens) (UniProt P39748); assay: qHTS Validation Assay for the Inhibitors of Human Flap endonuclease 1 (FEN1) (AID 488816)
Sequence of Flap endonuclease 1 (Homo sapiens) (P39748 whole entry, looked up): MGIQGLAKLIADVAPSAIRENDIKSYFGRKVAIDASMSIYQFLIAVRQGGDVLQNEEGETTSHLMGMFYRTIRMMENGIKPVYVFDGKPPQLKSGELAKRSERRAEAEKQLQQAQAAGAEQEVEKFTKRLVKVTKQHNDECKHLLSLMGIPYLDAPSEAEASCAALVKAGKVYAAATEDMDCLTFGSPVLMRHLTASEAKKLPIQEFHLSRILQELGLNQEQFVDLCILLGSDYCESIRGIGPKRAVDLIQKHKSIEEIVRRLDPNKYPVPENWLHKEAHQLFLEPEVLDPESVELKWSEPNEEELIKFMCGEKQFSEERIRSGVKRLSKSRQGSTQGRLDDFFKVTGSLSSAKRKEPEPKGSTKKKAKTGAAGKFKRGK
Outline: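 Steps: add FEN1 (10 nM reagent) or buffer only; pin compounds; hold 15 min at room temperature; start with substrate, 50 nM final; read at 0 and 15 min; correct, normalize and fit a four-parameter Hill curve.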

[19] = target: M-phase phosphoprotein 8 (Homo sapiens) (UniProt Q99549); assay: qHTS Validation Assay for Inhibitors for MPP8 Chromodomain Interactions with Methylated Histone Tails (AID 488949);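 further: AlphaScreen signal from MPP8 chromodomain bound to biotinylated H3K9me3 peptide; top concentration of the series differs between compounds; nearly all actives have a fitted effect of over 55% in size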
Sequence of M-phase phosphoprotein 8 (Homo sapiens) (Q99549 whole entry, looked up): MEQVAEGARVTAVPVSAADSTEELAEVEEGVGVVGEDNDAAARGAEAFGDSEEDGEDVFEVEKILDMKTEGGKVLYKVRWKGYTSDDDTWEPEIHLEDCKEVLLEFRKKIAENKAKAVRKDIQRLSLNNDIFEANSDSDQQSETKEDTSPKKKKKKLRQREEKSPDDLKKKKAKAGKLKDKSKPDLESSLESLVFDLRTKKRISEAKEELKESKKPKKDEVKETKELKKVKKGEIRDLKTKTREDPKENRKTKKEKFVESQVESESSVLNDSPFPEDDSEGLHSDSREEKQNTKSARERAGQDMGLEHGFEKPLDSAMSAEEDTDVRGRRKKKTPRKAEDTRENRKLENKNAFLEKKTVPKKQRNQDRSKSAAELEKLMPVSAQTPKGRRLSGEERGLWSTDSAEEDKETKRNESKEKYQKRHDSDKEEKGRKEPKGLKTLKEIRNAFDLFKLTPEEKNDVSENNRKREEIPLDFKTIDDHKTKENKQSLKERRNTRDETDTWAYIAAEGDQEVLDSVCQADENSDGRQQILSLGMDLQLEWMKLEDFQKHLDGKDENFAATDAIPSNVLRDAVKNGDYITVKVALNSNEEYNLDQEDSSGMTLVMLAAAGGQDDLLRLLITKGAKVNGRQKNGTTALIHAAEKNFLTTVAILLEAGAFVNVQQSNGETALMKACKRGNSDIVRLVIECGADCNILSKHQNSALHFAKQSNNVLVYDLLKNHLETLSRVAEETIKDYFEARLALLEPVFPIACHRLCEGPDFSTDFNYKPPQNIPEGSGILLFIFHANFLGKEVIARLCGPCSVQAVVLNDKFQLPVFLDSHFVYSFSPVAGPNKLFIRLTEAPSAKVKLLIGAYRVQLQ
Outline: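 Disruption of the preformed MPP8–trimethyl-H3K9 peptide complex (both 50 nM, 30 min, RT) is measured after 30 min compound exposure, using AlphaScreen proximity beads; aurintricarboxylic acid titration serves as plate control.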

[20] = qHTS Validation Assay to Find Inhibitors of Chronic Active B-Cell Receptor Signaling (AID 485345; active means well fitted curve in the direction sought with a large enough effect in the main read-out, with a control signal flat, not every such curve was filed as active)
Outline: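 TMD8 ABC-DLBCL cells with dox-inducible green luciferase–IκBα fusion and red native luciferase; compounds 46 uM–3 nM, 4 h at 37C with doxycycline in 0.5% FBS IMDM. Green/red ratio normalized to basal and 10 uM MG-132.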

Measured: Potency

COc1ccc2c(c1)c(CC(=O)O)c(C)n2C(=O)c1ccc(Cl)cc1
inactive: [1]

Nc1c2c(nc3ccccc13)CCCC2
inactive: [1]

CC(C)COCC(CN(Cc1ccccc1)c1ccccc1)N1CCCC1 (stereo unspecified)
inactive: [1]

O=C(O)c1nn(Cc2ccc(Cl)cc2Cl)c2ccccc12
not listed: [20]
inactive: all other assays above

O=C(O)CN(CCOCCOCCN(CC(=O)O)CC(=O)O)CC(=O)O
inactive: [1]

O=C1N(c2ccccc2)c2ccccc2C1(Cc1ccncc1)Cc1ccncc1
inactive: [1]

CCCCNc1cc(C(=O)O)cc(S(N)(=O)=O)c1Oc1ccccc1
inactive: [1]

NC(N)=NC(=O)c1nc(Cl)c(N)nc1N
inactive: [3] | [1] | [16] | [18]

c1ccc2nc(N3CCNCC3)ccc2c1
inactive: [2] | [3] | [1] | [8] | [14] | [15] | [19]

CNCCC(Oc1ccccc1OC)c1ccccc1 (stereo unspecified)
inactive: [1]

NC(N)=N/N=C/c1c(Cl)cccc1Cl
inactive: [3] | [1]

COc1ccccc1N1CCN(CC(O)COc2cccc3ccccc23)CC1 (stereo unspecified)
inactive: [1]

NC(=O)CN1CCCC1=O
not listed: [3] | [13]
inactive: all other assays above

COc1ccc(C(=O)N2CCCC2=O)cc1
not listed: [3] | [18]
inactive: all other assays above
